A short description of assay [1]: qHTS assay for small molecules that induce genotoxicity in human embryonic kidney cells expressing luciferase-tagged ATAD5 (AID 651632). Note: nearly all actives have a fitted effect of over 15% in size. The method in brief:
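Test compounds were delivered by pin tool onto HEK293T reporter cells (2,000/well) expressing ATAD5 fused to luciferase. After 16 hr at 37C, 5% CO2, Amplite was added for 30 min at room temperature and luminescence was measured.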

Assay [2] is described as follows: qHTS assay for small molecule agonists of the p53 signaling pathway - cell viability (AID 651633; calls by dose curve;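 note: p53RE-bla HCT reporter cells with a stable beta-lactamase p53 reporter; series mostly up to about 83 µM; nearly all actives have a fitted effect of over 30% in size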). The procedure, abridged:
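p53RE-bla cells were treated with compound for 16 hours at 37 C. Cytotoxicity was then measured as CellTiter-Glo luminescence after 30 min at room temperature.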

Assay [3] in a line: qHTS assay for small molecules that induce genotoxicity in human embryonic kidney cells expressing luciferase-tagged ATAD5 - cell viability (AID 651634; calls by dose curve; note: nearly all actives have a fitted effect of over 25% in size). The procedure, abridged: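 Quantitative high-throughput format. HEK293T cells expressing ATAD5 fused to luciferase were plated at 2,000 cells/well and treated 15.5 hr with compound versus DMSO. Viability was determined by fluorescent live-cell protease substrate, 30 min at 37C.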

Assay [4] in a line: qHTS assay for small molecule disruptors of the mitochondrial membrane potential - cell viability (AID 720634; calls by dose curve;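 note: human HepG2 liver cancer cells; series mostly up to about 83 µM; nearly all actives have a fitted effect of over 20% in size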). The method in brief:
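Same-well counter-screen: following the MMP dye addition, CellTiter-Glo was added to 1 hr compound-treated HepG2 cells and luminescence read after 30 min at room temperature.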

The nature of assay [5]: qHTS assay to test for compound auto fluorescence at 590 nm (red) in HepG2 cells (AID 720674). The procedure, abridged:
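Fluorescence at 590 nm emission following 540 nm excitation was recorded from HepG2 wells one hour after compound transfer, with DMSO-only wells as vehicle and Rose Bengal sodium equivalency as the scale.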

Assay [6] is described as follows: qHTS assay to test for compound auto fluorescence at 535 nm (green) in HepG2 cells (AID 720675).
A short description of assay [7]: qHTS assay to test for compound auto fluorescence at 460 nm (blue) in HEK293 cells (AID 720678). The procedure, abridged:
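HEK293, 2,000 cells/well, 10% dialyzed FBS; attach 4-5 hr 37C; pin compound or DMSO; o/n 37C/5% CO2; fluorescence 405/460 nm; triamterene-equivalent units.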

Assay [8] can be described thus: qHTS assay to test for compound auto fluorescence at 590 nm (red) in HEK293 cells (AID 720679). The method in brief: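 Intensity at 540nm excitation and 590nm emission is reported as Rose Bengal sodium-equivalent autofluorescence. Measurements followed overnight exposure (37C, 5% CO2) of HEK293 cells, 2,000 per well, to 23 nL compound.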
Assay [9] in a line: qHTS assay to test for compound auto fluorescence at 535 nm (green) in HEK293 cells (AID 720680).
Assay [10] in a line: qHTS assay to test for compound auto fluorescence at 460 nm (blue) in HEK293 cell free culture (AID 720681). The procedure, abridged: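 Compounds were added to cell-free DMEM with 10% FBS and fluorescence read directly. The blue channel used 405 nm excitation and 460 nm emission, with triamterene as the reference fluorophore.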
A short description of assay [11]: qHTS assay to test for compound auto fluorescence at 535 nm (green) in HEK293 cell free culture (AID 720682). The procedure, abridged:
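Each library compound, or DMSO control, is added by pintool to medium alone, comprising DMEM and 10% FBS. Emission at 535 nm following 485 nm excitation is quantified against fluorescein.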

The nature of assay [12]: qHTS assay to test for compound auto fluorescence at 590 nm (red) in HEK293 cell free culture (AID 720683). The method in brief: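 Cell-free wells of DMEM with 10% FBS received compound, and intrinsic fluorescence was read at excitation/emission 540/590 nm. Values expressed as equivalence to Rose Bengal sodium.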
Assay [13] is described as follows: qHTS assay to test for compound auto fluorescence at 590 nm (red) in HepG2 cell free culture (AID 720684). The method in brief: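 Rose Bengal sodium served as the reference for red signal. Test compounds were dispensed into serum-containing MEM (10% FBS) without cells, and plates were read at 540/590 nm.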
The nature of assay [14]: qHTS assay to test for compound auto fluorescence at 460 nm (blue) in HepG2 cell free culture (AID 720685). The procedure, abridged:
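Cell-free plates of MEM plus 10% FBS received 23 nL compound or DMSO vehicle; blue-channel (405/460 nm) intensity scored against triamterene as reference fluorophore.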

A short description of assay [15]: qHTS assay to test for compound auto fluorescence at 535 nm (green) in HepG2 cell free culture (AID 720686).
The nature of assay [16]: qHTS assay to test for compound auto fluorescence at 460 nm (blue) in HepG2 cells (AID 720687). The method in brief:
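HepG2 cells in MEM with 10% FBS, attached overnight at 37 C, were exposed to compound or DMSO for 1 hr at 37 C, 5% CO2. Blue fluorescence was read at 405/460 nm, with triamterene as reference fluorophore.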

The target of assay [17] is Glucocorticoid receptor (Homo sapiens) (UniProt P04150). Description: qHTS assay to identify small molecule agonists of the glucocorticoid receptor (GR) signaling pathway (AID 720691; active = well fitted activation curve with a large enough effect in the signal ratio in the repeat runs, not every such curve was filed as active; the % refers to the signal ratio; note: potency is the fitted concentration of half-maximal effect). The procedure, abridged:
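A HeLa cervical cancer line expressing GR and a glucocorticoid response element-driven beta-lactamase gene is treated with compounds for 18 h; LiveBLAzer B/G FRET substrate is then applied and fluorescence read.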

Assay [18] in a line: qHTS assay for small molecule agonists of the p53 signaling pathway (AID 651631; calls by dose curve; note: nearly all actives have a fitted effect of over 15% in size). The procedure, abridged:
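Beta-lactamase reporter activity under p53 response elements was quantified in HCT-116 cells by FRET fluorescence, following 16 h incubation with test compounds at 37 °C and 2 h substrate development at room temperature.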

Assay [19] in a line: qHTS assay for small molecule disruptors of the mitochondrial membrane potential (AID 720635). The method in brief: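 HepG2 cells exposed to compound 1 hr at 37C, then Mito-MPS dye 30 min. Ratio read of aggregate (540/590 nm) versus monomer (490/535 nm) fluorescence.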
Assay [20] has as its target Glucocorticoid receptor (Homo sapiens) (UniProt P04150). Kind of assay: qHTS assay to identify small molecule antagonists of the glucocorticoid receptor (GR) signaling pathway (AID 720692; active = well fitted inhibition curve with a large enough effect in the signal ratio in the repeat runs, not every such curve was filed as active; the % refers to the signal ratio). The procedure, abridged:
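GRE-bla HeLa line, dex-stimulated (5 nM final). Compound exposure 18 h, 37 C. Beta-lactamase FRET read after 2 h RT substrate.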

For seven compounds, outcome and Potency results are on record in PubChem BioAssay (Tox21).

SMILES strings stand for the structures. Unmarked numbers belong to inactive results. Records with an inconclusive call do not appear. Calls of active or inactive are those of the source. Unless noted, calls come from the whole dose curve; as a rule, active = well fitted curve in the direction sought with a large enough effect in the repeat runs; inconclusive = weak or mixed curves; inactive = no such curve, though single readings can be large; an effect the other way counts as inactive or inconclusive.

Chain of Glucocorticoid receptor (Homo sapiens) (P04150 whole entry, looked up): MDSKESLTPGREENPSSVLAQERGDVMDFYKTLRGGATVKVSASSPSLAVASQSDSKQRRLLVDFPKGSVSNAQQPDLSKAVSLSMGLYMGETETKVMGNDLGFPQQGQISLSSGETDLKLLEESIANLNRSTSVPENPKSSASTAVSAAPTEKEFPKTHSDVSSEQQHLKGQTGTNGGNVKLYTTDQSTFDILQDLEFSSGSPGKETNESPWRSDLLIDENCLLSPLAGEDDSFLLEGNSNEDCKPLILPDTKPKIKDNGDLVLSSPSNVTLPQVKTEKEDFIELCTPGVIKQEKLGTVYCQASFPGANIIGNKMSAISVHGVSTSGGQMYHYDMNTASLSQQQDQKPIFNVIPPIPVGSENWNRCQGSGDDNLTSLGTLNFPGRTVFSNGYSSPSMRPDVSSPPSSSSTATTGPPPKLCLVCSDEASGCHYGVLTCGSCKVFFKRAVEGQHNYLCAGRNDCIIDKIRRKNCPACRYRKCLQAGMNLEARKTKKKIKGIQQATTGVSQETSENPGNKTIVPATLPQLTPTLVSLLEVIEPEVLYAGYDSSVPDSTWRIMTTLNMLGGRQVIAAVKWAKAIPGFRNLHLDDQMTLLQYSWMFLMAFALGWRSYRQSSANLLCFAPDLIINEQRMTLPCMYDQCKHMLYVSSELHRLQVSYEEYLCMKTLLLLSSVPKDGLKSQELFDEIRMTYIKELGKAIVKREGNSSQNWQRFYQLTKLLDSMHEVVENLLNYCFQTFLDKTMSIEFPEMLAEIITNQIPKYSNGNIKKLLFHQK

Turning to `O=C(NC(=O)c1c(F)cccc1F)Nc1cc(Cl)c(F)c(Cl)c1F`, the result in assay [1], in assay [5], in [6], in assay [7], in [8] and in assay [9] was inactive. Further, the result in [10], in [11], in [12], in assay [13], in [14] and in assay [15] was inactive. For the same compound, the compound was called inactive in assay [16]. Moreover, the Potency result in [2], in assay [3], in [4] and in assay [17] was “inactive” each time.

`ClCOCCl`: the Potency entry in assay [18], in [4], in [19], in assay [17] and in assay [20] was “inactive” throughout. Further, the compound was classed as inactive in [1], in assay [5], in assay [6], in assay [7], in [8] and in assay [9]. In addition, the outcome in assay [10], in [11], in assay [12], in [13], in assay [14] and in [15] was inactive. The result in [16] was inactive.

In the case of `Cc1ccc(-c2nc3ccc(C)cn3c2CC(=O)N(C)C)cc1`, the Potency result in assay [18], in [2] and in assay [19] was “inactive” throughout. For the same compound, the compound was classed as inactive in assay [5], in [6], in assay [7], in assay [8], in assay [9] and in assay [10]. The call in assay [11], in assay [12], in [13], in [14], in assay [15] and in assay [16] was inactive. In addition, in assay [17], the Potency is 23.9 µM (active).

As to `CNC(=O)Oc1cc(C)c(N(C)C)c(C)c1`, the call in assay [1], in [5], in assay [6], in assay [7], in assay [8] and in assay [9] was inactive. In addition, the result in assay [10], in assay [11], in assay [12], in assay [13], in [15] and in assay [16] was inactive. Besides, the Potency entry in assay [2], in assay [3], in assay [4], in assay [17] and in assay [20] was “inactive” in each case.

As to `O=C(NC(O)C(Cl)(Cl)Cl)NC(O)C(Cl)(Cl)Cl` (configuration not stated), the compound was called inactive in assay [1], in [5], in assay [6], in [7], in assay [8] and in assay [9]. For the same compound, the result in [10], in assay [11], in [12], in [13], in assay [14] and in assay [15] was inactive. For the same compound, the outcome in [16] was inactive. Besides, the Potency result in assay [2], in [3], in assay [4], in assay [17] and in assay [20] was “inactive” throughout.

On to `O=C(Cl)/C=C/C(=O)Cl`, for which the Potency entry in assay [18], in assay [19], in assay [17] and in [20] was “inactive” throughout. The compound was classed as inactive in assay [1], in [7], in [8], in [10], in assay [11] and in assay [12]. In addition, the compound was called inactive in [13], in [14], in assay [15] and in assay [16].

As for `CCNc1nc(Cl)nc(NC(C)(C)C)n1`, the call in assay [1], in assay [5], in [6], in assay [7], in assay [8] and in assay [9] was inactive. Further, the compound was classed as inactive in [10], in assay [11], in assay [12], in assay [13], in assay [14] and in assay [15]. The compound was called inactive in assay [16]. Further, the Potency entry in assay [2], in assay [3], in assay [4] and in assay [17] was “inactive” throughout.
